In PubChem BioAssay (EPA / NIEHS):
Inconclusive results are not listed. More than one record can exist for a structure, and the calls need not agree. Activity calls are given as the source filed them. Rule for the calls: active = hit-call score of the fitted dose curve at least 0.9, where 1 is the maximum; inconclusive = response in the unintended direction; inactive = score below 0.9.

Legend:
[1] = NVS_IC_rCaBTZCHL: NovaScreen (NVS) Ion Channel Assay for Calcium Channel, Type L, Benzothiazepine Site (CaBTZCHL) (AID 2283337)
Procedure, shortened: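 Radioligand displacement at the benzothiazepine site using rat cortical membranes; bound label measured by filtration and scintillation counting 1.5 h after dosing. Single-point 25 uM in duplicate, then concentration series; DMSO baseline.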

[2] = target: Estrogen receptor (Homo sapiens) (UniProt P03372); test: NVS_NR_hER: NovaScreen (NVS) Nuclear Receptor Binding Assay for human Estrogen Receptor (ER) (AID 2283348)
Procedure, shortened: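 Radioligand competitive displacement binding to estrogen receptor from MCF7 extract, cell-free; 18 h after dosing, scintillation read-out. Primary screen in duplicate at 25 uM; actives followed up in concentration series; loss of signal vs DMSO.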

[3] = target: chimpanzee Androgen Receptor (AR), AR (gene 747460) (UniProt O97775); test: NVS_NR_cAR: NovaScreen (NVS) Nuclear Receptor Binding Assay for chimpanzee Androgen Receptor (AR) (AID 2283346);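 note: radioligand displacement from AR measured by scintillation counting in a cell-free assay; a loss of bound radioligand signal versus DMSO counts as binding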
Procedure, shortened: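 Radioligand binding to chimpanzee AR expressed in Sf9/Sf21 cells, cell-free, measured 72 h after dosing by lysate-based scintillation counting. Loss of signal vs DMSO; initial duplicate screen at 25 uM, actives retested in concentration series.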

[4] = target: Estrogen receptor (Homo sapiens) (UniProt P03372); test: OT_ER_ERaERa_1440: Odyssey Thera (OT) 24-hour HEK293T Protein-Complementation Assay for Estrogen Receptor-alpha/-alpha Homodimer (AID 2283349);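 note: hits raise fluorescence above DMSO for agonists and antagonists alike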
Procedure, shortened: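 HEK293T cells stably expressing the human ER alpha ligand-binding domain (aa 310-547) as a homodimer PCA were dosed for 24 hours. Fluorescence intensity was read by laser scanning cytometry, and gain of signal was fitted relative to DMSO vehicle.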

[5] = target: Estrogen receptor (Homo sapiens) (UniProt P03372); test: OT_ER_ERaERa_0480: Odyssey Thera (OT) 8-hour HEK293T Protein-Complementation Assay for Estrogen Receptor-alpha/-alpha Homodimer (AID 2283351);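 note: rise in fluorescence from reassembled reporter fragments on ERα LBD homodimer in nucleus or whole cell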
Procedure, shortened: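 The readout is complementation of fragments fused to the human ER alpha ligand-binding domain (aa 310-547), stably expressed in HEK293T cells. After 8 h of exposure, the increase in nuclear/cytoplasmic fluorescence was measured by laser scanning cytometry and fitted relative to DMSO.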

[6] = target: bovine Estrogen Receptor (ER), ESR1 (gene 407238) (UniProt P49884); test: NVS_NR_bER: NovaScreen (NVS) Nuclear Receptor Binding Assay for bovine Estrogen Receptor (ER) (AID 2283345);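 note: actives lower the bound radioligand count which means they displace the ER ligand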
Procedure, shortened: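 Cell-free radioligand binding with receptor from bovine uterine membranes, read by scintillation counting 18 h after dosing. Loss of specific binding was scored against DMSO; primary screen at 25 uM in duplicate, actives then run as concentration series.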

[7] = target: Estrogen receptor (Homo sapiens) + Estrogen receptor beta (Homo sapiens) (UniProt P03372+Q92731); test: OT_ER_ERaERb_0480: Odyssey Thera (OT) 8-hour HEK293T Protein-Complementation Assay for Estrogen Receptor-alpha/-beta Heterodimer (AID 2283352)
Procedure, shortened: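 HEK293T protein-fragment complementation assay of ER-alpha/ER-beta LBD heterodimerisation, read 8 h after dosing. Mean nuclear/cytoplasmic fluorescence intensity measured by laser scanning cytometry; gain of signal fitted relative to DMSO.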

Sequence of bovine Estrogen Receptor (ER), ESR1 (gene 407238) (P49884 whole entry, looked up): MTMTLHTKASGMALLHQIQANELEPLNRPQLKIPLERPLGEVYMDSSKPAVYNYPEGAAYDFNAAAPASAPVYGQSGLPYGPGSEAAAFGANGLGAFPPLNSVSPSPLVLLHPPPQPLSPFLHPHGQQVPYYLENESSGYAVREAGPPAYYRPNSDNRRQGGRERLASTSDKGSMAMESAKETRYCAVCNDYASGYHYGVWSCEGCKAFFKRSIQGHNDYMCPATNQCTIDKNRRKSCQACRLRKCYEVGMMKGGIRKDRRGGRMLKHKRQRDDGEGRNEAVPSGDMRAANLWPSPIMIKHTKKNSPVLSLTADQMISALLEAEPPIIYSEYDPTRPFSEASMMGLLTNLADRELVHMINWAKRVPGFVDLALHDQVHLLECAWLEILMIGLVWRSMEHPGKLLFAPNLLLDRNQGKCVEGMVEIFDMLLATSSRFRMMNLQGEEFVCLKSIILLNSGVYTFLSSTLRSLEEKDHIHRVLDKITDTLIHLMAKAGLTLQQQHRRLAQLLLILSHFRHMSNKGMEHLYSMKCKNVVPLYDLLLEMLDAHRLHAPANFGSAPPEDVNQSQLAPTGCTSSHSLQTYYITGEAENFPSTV
Sequence of chimpanzee Androgen Receptor (AR), AR (gene 747460) (O97775 whole entry, looked up): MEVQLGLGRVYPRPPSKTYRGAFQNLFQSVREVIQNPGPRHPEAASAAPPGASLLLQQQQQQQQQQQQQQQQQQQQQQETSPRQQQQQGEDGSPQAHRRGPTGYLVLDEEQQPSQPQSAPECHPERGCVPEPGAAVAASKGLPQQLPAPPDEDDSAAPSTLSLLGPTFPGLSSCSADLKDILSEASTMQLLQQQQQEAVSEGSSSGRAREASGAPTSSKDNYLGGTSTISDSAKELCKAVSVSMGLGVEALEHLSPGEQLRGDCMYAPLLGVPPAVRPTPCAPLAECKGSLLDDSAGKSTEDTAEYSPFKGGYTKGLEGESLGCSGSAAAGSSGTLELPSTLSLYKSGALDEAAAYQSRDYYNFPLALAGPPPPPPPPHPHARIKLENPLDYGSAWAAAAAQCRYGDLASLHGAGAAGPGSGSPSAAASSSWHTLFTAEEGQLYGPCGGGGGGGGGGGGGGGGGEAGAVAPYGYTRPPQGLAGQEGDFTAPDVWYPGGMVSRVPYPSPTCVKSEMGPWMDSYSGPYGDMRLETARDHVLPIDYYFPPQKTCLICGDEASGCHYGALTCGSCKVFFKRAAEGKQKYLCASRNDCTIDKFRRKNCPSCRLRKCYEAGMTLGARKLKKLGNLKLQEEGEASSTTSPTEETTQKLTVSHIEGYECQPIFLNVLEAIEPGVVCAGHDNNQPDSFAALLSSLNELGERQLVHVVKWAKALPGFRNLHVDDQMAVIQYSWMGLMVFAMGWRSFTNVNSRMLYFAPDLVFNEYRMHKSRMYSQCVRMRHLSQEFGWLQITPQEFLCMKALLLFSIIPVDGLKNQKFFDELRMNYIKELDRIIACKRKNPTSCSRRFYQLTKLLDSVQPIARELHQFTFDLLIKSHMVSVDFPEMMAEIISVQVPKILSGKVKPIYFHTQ
Sequence of Estrogen receptor (Homo sapiens) (P03372 whole entry, looked up, the tested form may be a part): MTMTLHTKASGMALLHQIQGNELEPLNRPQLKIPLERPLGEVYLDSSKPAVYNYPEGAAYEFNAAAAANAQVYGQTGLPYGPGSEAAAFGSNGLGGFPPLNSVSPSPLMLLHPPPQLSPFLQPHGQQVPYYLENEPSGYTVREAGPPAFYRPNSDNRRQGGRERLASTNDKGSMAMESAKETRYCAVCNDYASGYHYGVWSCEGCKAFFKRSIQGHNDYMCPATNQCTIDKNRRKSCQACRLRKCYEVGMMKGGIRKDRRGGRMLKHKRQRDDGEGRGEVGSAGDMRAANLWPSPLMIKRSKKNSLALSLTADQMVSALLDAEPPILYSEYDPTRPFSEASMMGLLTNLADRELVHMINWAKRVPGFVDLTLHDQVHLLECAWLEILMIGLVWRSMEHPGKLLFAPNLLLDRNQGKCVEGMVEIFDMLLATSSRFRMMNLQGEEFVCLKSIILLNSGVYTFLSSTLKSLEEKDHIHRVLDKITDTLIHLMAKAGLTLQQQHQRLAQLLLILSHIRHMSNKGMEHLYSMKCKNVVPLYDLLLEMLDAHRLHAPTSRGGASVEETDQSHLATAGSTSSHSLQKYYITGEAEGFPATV
Sequence of Estrogen receptor (Homo sapiens) + Estrogen receptor beta (Homo sapiens) (P03372 whole entry, looked up, the tested form may be a part): as above
Sequence of Estrogen receptor (Homo sapiens) + Estrogen receptor beta (Homo sapiens) (Q92731 whole entry, looked up, the tested form may be a part): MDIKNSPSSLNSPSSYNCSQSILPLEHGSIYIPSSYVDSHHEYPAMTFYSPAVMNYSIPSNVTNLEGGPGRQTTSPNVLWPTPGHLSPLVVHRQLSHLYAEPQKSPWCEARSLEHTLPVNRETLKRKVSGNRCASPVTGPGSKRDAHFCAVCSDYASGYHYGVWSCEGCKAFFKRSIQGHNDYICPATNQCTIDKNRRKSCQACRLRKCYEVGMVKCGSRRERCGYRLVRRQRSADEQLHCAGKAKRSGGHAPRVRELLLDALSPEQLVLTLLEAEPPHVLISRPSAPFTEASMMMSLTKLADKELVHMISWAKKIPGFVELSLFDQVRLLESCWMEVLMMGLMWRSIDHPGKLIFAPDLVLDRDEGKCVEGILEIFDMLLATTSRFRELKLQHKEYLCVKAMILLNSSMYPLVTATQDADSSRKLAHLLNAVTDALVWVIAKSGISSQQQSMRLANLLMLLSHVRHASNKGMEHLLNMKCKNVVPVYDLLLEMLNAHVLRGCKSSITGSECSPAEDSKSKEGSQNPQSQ

CCO[Si](CCCN=C=O)(OCC)OCC
outcome [1]: inactive

COC(=O)C1=C(C)NC(C)=C(C(=O)OCC(C)C)C1c1ccccc1[N+](=O)[O-] (stereo unspecified)
outcome [2]: inactive

CCCOC(=O)CCCCC(=O)OCCC
outcome [3]: inactive

CC(C)c1ccc2c(c1)CC[C@H]1[C@](C)(CN)CCC[C@]21C
outcome [2]: inactive

NC(=O)c1ccccc1O
outcome [4]: inactive | outcome [5]: inactive

CCCCCCCCCCOS(=O)(=O)O
outcome [4]: inactive | outcome [5]: inactive

Nc1ccc2cc3ccccc3cc2c1
outcome [2]: inactive

CCCCOCCOC(=O)COc1nc(Cl)c(Cl)cc1Cl
outcome [4]: inactive | outcome [5]: inactive

CCN(CCC#N)c1ccc(N=Nc2c(Cl)cc([N+](=O)[O-])cc2Cl)cc1
AC50 [3]: 16.1 µM (active) | outcome [4]: inactive | outcome [5]: inactive

O=C1C(N(CO)C(=O)NCO)N(CO)C(=O)N1CO (stereo unspecified)
outcome [4]: inactive | outcome [5]: inactive

OC1CCCC1
outcome [6]: inactive | outcome [2]: inactive | outcome [4]: inactive | outcome [5]: inactive | outcome [7]: inactive

COC(=O)c1c(C)cc(O)c(C)c1O
AC50 [3]: 13.6 µM (active) | outcome [4]: inactive | outcome [5]: inactive | AC50 [7]: 50.4 µM (active)

O=C(OCC1CCC2OC2C1)C1CCC2OC2C1 (stereo unspecified)
outcome [6]: inactive | outcome [4]: inactive | AC50 [5]: 12.1 µM (active)

CC(=O)NS(=O)(=O)c1ccc(N)cc1
outcome [2]: inactive

O=C(O)c1ccccc1Nc1cccc(C(F)(F)F)c1
outcome [2]: inactive

COc1cc(NC(=O)CC(C)=O)c(OC)cc1Cl
outcome [2]: inactive

[Cl][In]([Cl])[Cl]
outcome [6]: inactive | AC50 [2]: 25 µM (active) | outcome [2]: inactive

CCOC(=O)CC
outcome [4]: inactive

c1ccc2c(c1)ccc1cc3c(ccc4ccccc43)cc12
outcome [3]: inactive | outcome [4]: inactive | outcome [5]: inactive

CC(C)C1=CC2=CC[C@@H]3[C@](C)(CCC[C@@]3(C)C(=O)O)[C@H]2CC1
outcome [2]: inactive | AC50 [4]: 12 µM (active) | outcome [5]: inactive
